# Compound activity from PubChem.
# Shown are actives, neighbours in structure and some others; about 1.6% of the full set was active somewhere.
# Sa RN4220 lethal: growth inhibition of S. aureus RN4220, primary screen, OD600. 16 h. inhibition, % (no concentration beside the values). 0.33% of 330,000 active. AID 1259311, 2017; in the data active = inhibition above about 85%;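 note: plate controls were untreated cells for no effect and reference antibiotic for full effect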
# BJeLR viability: MLPCN primary cell-based screen for lethality selective to Ras in HRASV12 cells | 0.17% of 300,000 active | AID 1554, 2009 | inhibition, % (test concentration not listed) | BJeLR (HRASV12) viability, CellTiter-Glo ATP luminescence, 48 h; in the data active = inhibition above about 50%; inconclusive = no clear call, values can overlap the other calls
# PfHsp40 rescue: rescue of yeast from PfHsp40 toxicity, primary screen, S. cerevisiae, ATP luminescence. S. cerevisiae expressing PfHsp40, growth rescue. growth rescue, % at 12.5 µM. 0.68% of 340,000 active; in the data active = growth rescue above about 28%, passing the limit was not always enough; inconclusive = no clear call, values can overlap the other calls;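 note: yeast W303a lacking pdr1 and pdr3 grown in galactose medium; growth measured after three days at 30 °C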
# ugtP null kill: growth inhibition of ugtP-null S. aureus, primary screen, RN4220 ugtP deletion, OD600 | 16 h | growth inhibition, % (concentration not given with the values) | 0.54% of 330,000 active | AID 1259309, 2017; in the data active = growth inhibition above about 68%;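 note: plate controls were untreated wells for no effect and antibiotic for full effect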
# CCHFV vOTU inh: CCHFV vOTU protease inhibitors, primary screen, biochemical, Pep-AMC substrate, fluorescence | 0.55% of 370,000 active | inhibition, % at 11.5 µM; in the data active = inhibition above about 30%; note: 0% = vehicle wells with enzyme and 100% = no enzyme wells
# An asterisk follows results filed as active; ? = inconclusive; / = no result given; + = active, no number.
SMILES,Sa RN4220 lethal,BJeLR viability,PfHsp40 rescue,ugtP null kill,CCHFV vOTU inh
CCn1nnc(-c2ccccc2NC(=O)c2ccc(-n3cnnn3)cc2)n1,6.4,-6.3,71.3*,7.9,8.8
COC(=O)C1=C(c2ccc(F)cc2OCc2ccccc2)CC2CCC1N2C(=O)N1CCCC1 (stereo not drawn),-0.9,/,/,-2.6,/
CC1CN(C(C)CO)C(=O)Cc2cc(NC(=O)CCC(F)(F)F)ccc2OC1CN(C)CC1CC1 (stereo not drawn),-0.1,/,/,2.4,/
COc1ccc(C2=CC(=O)N(Nc3ccccc3)C2=O)cc1,3.4,/,/,-6.4,-2.4
CCOC(=O)C(NCc1ccc2c(c1)OCO2)(NC(=O)c1ccccc1)C(F)(F)F (stereo not drawn),1.6,-6.7,44.8*,-2.5,11.1
COC(=O)COc1ccc(-c2ccc(F)cc2)cc1C=O,-2.7,-2.3,63.0*,3.7,-10.3
O=[N+]([O-])c1ccccc1NS(=O)(=O)c1ccccc1,/,/,/,/,4.0
CCOC(=O)c1cc2c(OC)ccc(OC)c2n1CC(=O)c1ccccc1,3.3,10.0,-1.1,89.4*,1.1
COc1ccc(N2C(=O)CC(SCC(=O)O)C2=O)cc1 (stereo not drawn),3.9,-1.0,0.2,1.9,-0.5
O=C(CSc1ccc(-c2ccco2)nn1)NCc1ccc(Cl)cc1,11.5,3.8,-1.0,-4.5,-7.0
COc1ccc(O)c(C(=O)CC(=O)c2ccc(F)cc2)c1,/,18.2,230.5*,/,-38.4
CCCc1cc(C(=O)NNC(=S)NCC2CCCO2)cs1 (stereo not drawn),4.5,3.2,68.8*,5.2,-18.6
COc1ccc(C(=O)NC(=S)Nc2ccc(CN3CCOCC3)cc2)cc1Cl,7.7,5.7,-2.0,86.3*,6.3
c1c[nH]c(CN2CCN(Cc3ncc[nH]3)CC2)n1,/,/,383.8*,/,17.9
COc1ccccc1-c1nnc2sc(-c3ccc(N(C)C)cc3)nn12,6.7,53.1*,0.3,-12.9,-3.0
Cc1nc2c(-c3ccccc3)c(C)[nH]n2c(=O)c1Cc1ccccc1,2.5,6.7,-1.7,-7.1,2.3
O=C(Nc1nc(-c2ccccn2)cs1)c1ccc(Cl)s1,51.4,-4.1,-1.2,58.3,-3.4
COc1ccc(C(=O)CC(=O)c2ccccc2O)cc1,-6.5,-10.7,-0.6,2.8,-135.1
Clc1ccc2c(NN=Cc3ccc(Br)cc3)ccnc2c1,100.5*,/,/,100.7*,/
CCCCC(c1nnnn1Cc1ccco1)N1CCN(c2nc3ccccc3s2)CC1 (stereo not drawn),5.2,2.0,27.4*,0.3,14.7
COc1cccc(NC(=O)CC2SC(=NS(=O)(=O)c3ccccc3)N(c3ccccc3)C2=O)c1 (stereo not drawn),-1.1,/,/,8.6,/
O=C1C(F)=CC(COC(c2ccccc2)(c2ccccc2)c2ccccc2)OC1n1cc(F)c(=O)[nH]c1=O (stereo not drawn),/,/,153.8*,/,15.6
CCOC(=O)CC(C)=NNC(=O)c1cccs1,-1.9,/,/,2.3,/
O=C(Nc1cccc(Cl)c1)c1ccc2c(c1)OCCO2,5.7,0.4,80.8*,-0.6,-2.8
CN(C)c1ccc(C=NNC(=O)CCc2nc3ccccc3[nH]2)cc1,-2.2,/,/,-1.4,/
SMILES,Sa RN4220 lethal,BJeLR viability,PfHsp40 rescue,ugtP null kill,CCHFV vOTU inh
O=C(O)C1CCCCC1C(=O)Nc1ccc(S(=O)(=O)N2CCCC2)cc1 (stereo not drawn),3.8,-11.3,116.0*,8.8,-2.4
CSc1sc(C#N)c2c1C(=NO)CCC2,0.1,/,/,-3.8,/
CC(NCCN(C)C)C1CCC2C3CCc4cc(O)ccc4C3CCC12C (stereo not drawn),/,/,62.7*,/,6.5
COCc1[nH][nH]c(=O)c1C=NN1CCOCC1,-2.1,/,/,-15.1,/
Clc1ccc(CSC(Cn2ccnc2)c2ccc(Cl)cc2Cl)cc1 (stereo not drawn),97.4*,-0.2,146.7*,84.9,0.7
COc1ccc(C2CC(=O)C3=C(C2)NC(C)=C(C(=O)Nc2ccccc2C)C3c2coc3ccc(C)cc3c2=O)cc1OC (stereo not drawn),0.7,/,63.1*,-0.5,-6.9
Cc1ccc2cc(C=NNC(=O)c3ccccc3O)c(Cl)nc2c1,8.5,/,/,-2.7,/
CC1CN(C(C)CO)C(=O)c2cccc(NS(=O)(=O)c3cccs3)c2OC1CN(C)CC1CCCCC1 (stereo not drawn),0.0,/,/,-7.8,/
CCn1c(SCC(=O)NN=C(C)c2ccncc2)nnc1-c1ccccc1,1.0,/,/,5.5,/
NC(=O)CN1CCN(C(=O)Nc2ccccc2)CC1,0.2,-6.2,75.8*,-4.3,2.8
Cc1ccc(OCC(=O)NN=Cc2ccncc2)c(C)c1,3.2,/,/,3.5,/
CCCCC1COCCS(=O)(=O)N1Cc1cccc([N+](=O)[O-])c1 (stereo not drawn),7.9,/,/,2.2,/
COc1ccccc1C1=CC(=O)CC(c2ccc(Cl)cc2)C1 (stereo not drawn),-0.8,/,/,1.3,/
O=C(CNc1cccc2ccccc12)NN=Cc1ccc([N+](=O)[O-])o1,99.4*,/,/,100.2*,/
COC(=O)COc1ccccc1C(N)=O,1.1,-4.4,-2.0,-1.4,-4.8
NC(=S)N/N=C/c1coc2ccc(Br)cc2c1=O,/,-4.9,38.3*,/,18.6
COc1c(N2CCN(C(=S)Nc3ccc(F)cc3)C(C)C2)c(F)cc2c(=O)c(C(=O)O)cn(C3CC3)c12 (stereo not drawn),100.1*,-2.0,-0.9,99.0*,-2.0
CC(=NNC(=O)COc1ccc(C(C)(C)C)cc1)c1ccc(-n2ccnc2)cc1,2.5,/,/,5.6,/
CC(=O)c1ccc(N2CCN(C(=O)c3cccc(Oc4ccccc4)c3)CC2)cc1,-7.1,5.0,0.6,86.6*,16.0
CC(=NNC(=O)CCc1c[nH]c2ccccc12)c1ccc([N+](=O)[O-])cc1,5.4,/,/,-14.5,/
Cc1cc(C(=O)CCl)c(C)n1CCc1ccc(Cl)cc1,93.4*,-0.7,-0.3,97.0*,-1.3
COc1ccc(S(=O)(=O)N(CC(=O)N/N=C/c2cccs2)c2cc(C)cc(C)c2)cc1OC,/,-9.2,47.6*,/,-3.0
OCC[C@H]1C[C@H](O)[C@@H](O)[C@@]2(Cc3ccccc3CO2)O1,/,/,-1.0,/,3.7
CCn1c(SCC(=O)N2CCCc3ccccc32)nnc1-c1ccco1,-13.1,6.8,48.4*,-1.4,2.8
O=C1Nc2ccccc2N=C(c2ccc3c(c2)OCO3)C1N(C(=O)c1ccnc2ccccc12)c1ccccc1 (stereo not drawn),/,/,/,/,14.9
SMILES,Sa RN4220 lethal,BJeLR viability,PfHsp40 rescue,ugtP null kill,CCHFV vOTU inh
Cc1ccc(C(C)(C)C)cc1S(=O)(=O)Nc1ncnc2sccc12,6.1,/,250.9*,-2.0,10.5
NC(=NO)c1ccc(NC(=O)c2cccs2)cc1,4.1,/,/,-8.2,/
Cc1cccc(C(=O)NC(=S)NCc2ccccc2)c1,-1.5,-0.1,19.3,25.2,14.7
O=C(NC(=S)Nc1ccc(S(=O)(=O)Nc2nccs2)cc1)c1cccnc1,/,3.1,0.0,/,-8.9
COc1ccccc1N(CCC#N)C(=O)CSc1nc(-c2ccccc2)cn1N,-5.0,-2.1,36.2*,-5.6,-15.5
COc1ccc(O)c(C(=O)CC(=O)c2cccnc2)c1,1.4,/,-0.6,1.7,-60.6
Cc1ccc(NC(=S)NN=C2CCCCc3ccccc32)cc1,94.5,/,/,+,/
Cc1cccc(C)c1OC(=O)C(c1ccccc1)c1ccccc1,0.4,5.9,-1.8,96.3*,-6.2
COc1cccc(-c2coc3c(C)c4oc(=O)c(CCC(=O)O)c(C)c4cc23)c1,100.4*,-8.8,-0.8,100.4*,19.5
O=C1C(Cl)=C(N2CCN(c3ccccc3[N+](=O)[O-])CC2)C(=O)c2ccccc21,49.2,-3.4,-1.3,34.7,85.4*
